PLAP activator: PLAP enzyme activators, biochemical, luminescence, HTS; hit rate 1.2% among 96,000; activation fold at 20 µM; purified PLAP enzyme, luminescent substrate read-out; stronger effect = higher value; Alkaline phosphatase, placental type (Homo sapiens), P05187; in the data active means activation fold above about 2
CYP2C19 inh: blockers of cytochrome P450 2C19 activity – biochemical, luminescence, ADME assay, primary screen | CYP2C19 Supersomes, luciferin-H EGE luminescence, 30 min | inhibition, % at 5 µM | hit rate 21% among 96,000;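 active means CYP2C19 inhibition above a set limit at 5 µM in the primary screen, cut at about 50% in these data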;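 further: plate controls were negative control wells for no effect and 2.5 mM tranylcypromine positive control for full effect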
CYP2C19 act: human CYP2C19 activators, primary screen, biochemical, luminescence. Cytochrome P450 2C19 (Homo sapiens), P33261. recombinant CYP2C19, luciferin-H EGE luminescence; stronger effect = higher value; 0 = fully inhibited enzyme, 1 = untreated enzyme. AID 1025, 2008. activation factor at 5 µM. 96,000 tested, under 10 active;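 active means activation factor of at least 2 at 5 µM in the primary screen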;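 further: 0 = wells with 2.5 mM tranylcypromine and 1 = vehicle-only wells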
CYP2C9 activ: human CYP2C9 activators, primary screen, biochemical, luminescence; hit rate 1.4% among 96,000; recombinant CYP2C9, luciferin-H conversion; stronger effect = higher value; factor 1 = untreated enzyme, 0 = blocked; AID 1024, 2008; activation factor at 5 µM;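 active means activation factor of 2 or more for CYP2C9 at a 5 µM dose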;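 further: 0 = sulfaphenazole-blocked wells and 1 = vehicle-only wells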
Target sequence (P11712 whole entry, looked up): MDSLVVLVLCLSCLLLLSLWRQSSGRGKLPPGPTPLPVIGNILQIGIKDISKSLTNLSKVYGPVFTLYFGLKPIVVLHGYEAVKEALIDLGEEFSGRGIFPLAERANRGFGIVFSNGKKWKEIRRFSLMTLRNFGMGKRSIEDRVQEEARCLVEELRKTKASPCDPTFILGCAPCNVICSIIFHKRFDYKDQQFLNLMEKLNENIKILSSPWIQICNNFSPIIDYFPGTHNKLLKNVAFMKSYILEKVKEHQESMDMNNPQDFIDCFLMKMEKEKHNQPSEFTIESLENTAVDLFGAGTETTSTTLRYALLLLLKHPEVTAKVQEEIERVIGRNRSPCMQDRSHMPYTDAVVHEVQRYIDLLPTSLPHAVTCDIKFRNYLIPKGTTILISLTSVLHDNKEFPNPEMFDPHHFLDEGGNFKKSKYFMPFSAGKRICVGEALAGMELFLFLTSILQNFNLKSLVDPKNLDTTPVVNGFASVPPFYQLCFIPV
CYP2C9 inhib: blockers of cytochrome P450 2C9 activity – biochemical, luminescence, ADME assay, primary screen; inhibition, % at 5 µM; CYP2C9 Supersomes, luciferin-H conversion; hit rate 20% among 96,000;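 active means blocking of liver enzyme CYP2C9 beyond about 50% at 5 µM, limit read from the data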
Numbers without * were called inactive. Most compounds without a hit are left out; they make up all but 31% or so of the library.

SMILES	PLAP activator	CYP2C19 inh	CYP2C19 act	CYP2C9 activ	CYP2C9 inhib
C/C(Cn1nnc([N+](=O)[O-])n1)=N\NC(=O)c1cccc(Cl)c1	1	5.6	0.9	0.9	6.5
CC1=CC(C)(C)Nc2ccc(OC(=O)CN3C(=O)CCC3=O)cc21	1.2	-5.5	1.1	1.1	-10.7
NC(=O)CNC(=O)C1CCCc2c1[nH]c1ccc(Cl)cc21 (stereo unspecified)	1.1	9.8	0.9	0.5	50.1*
O=S(=O)(c1ccc2nc(-c3ccco3)c(-c3ccco3)nc2c1)N1CCOCC1	1.3	2.7	1	0.1	90.7*
COc1cc(OC)cc(C(=O)NC(C(=O)NCCN(C)C)C23CC4CC(CC(C4)C2)C3)c1 (stereo unspecified)	1.6	93.2*	0.1	1	1.7
CCCc1nc2ccccc2c(C(=O)OC2CCOC2=O)c1CC (stereo unspecified)	1.4	53.1*	0.5	0.3	65.1*
O=S(=O)(CCSc1nc2ccccc2o1)c1nc2ccccc2s1	0.7	81.5*	0.2	0.1	89.3*
Cc1snc(S(=O)(=O)/C(C#N)=N\Nc2ccccc2)c1C#N	1	30.3	0.7	0.1	92.1*
COC(=O)C1=C(C)Nc2nnnn2C1c1ccco1 (stereo unspecified)	1	20.0	0.8	0.6	36.6
O=C(CSc1nnc(-c2ccco2)n1CC1CCCO1)c1ccc(F)cc1 (stereo unspecified)	1	38.6	0.6	1.1	-8.9
COC(=O)c1ccccc1NC(=O)COC(C)=O	1	15.2	0.8	1	-2.8
CCc1nccn1C(=O)c1cnn2c(C(F)F)cc(-c3ccccc3)nc12	1.1	4.0	1	0.9	9.4
COc1ccccc1NS(=O)(=O)c1cc(C(=O)NCc2ccco2)ccc1C	1.1	61.1*	0.4	0.7	28.3
CCOC(=O)C(C(=O)Nc1nc2ccccc2s1)C1CCCCC1 (stereo unspecified)	1	38.5	0.6	0.1	91.9*
CCCCCc1c(C)nc(Nc2ccccc2)[nH]c1=O	1.1	42.0	0.6	0.9	11.7
CN(Cc1nc(-c2cccnc2)no1)S(=O)(=O)c1ccccc1	0.9	73.8*	0.3	0.9	14.9
CCc1nnc(NC(=O)Cc2ccc(OCc3c(C)noc3C)cc2)s1	1	0.4	1	0.7	30.1
COC(=O)c1ccc(C2CC(=O)Nc3cc(OC)c(OC)c(OC)c32)cc1 (stereo unspecified)	1.1	93.3*	0.1	0.1	87.9*
O=c1oc2ccccc2c2c1C(c1ccc(Cl)cc1)Nc1ccc3ccccc3c1-2 (stereo unspecified)	0.7	1.9	1	0.9	5.4
CCOC(=O)N1CCN(S(=O)(=O)c2c(C)nn(C)c2C)CC1	1	28.1	0.7	0.9	7.7
CCCCC(=O)Nc1cccc(-c2nc3ncccc3o2)c1	0.9	32.0	0.7	0.6	36.3
Nc1c(C(=O)NCc2ccco2)c2nc3ccccc3nc2n1CCc1ccccc1F	1.7	38.2	0.6	0.5	51.8*
COc1cccc(/C=N/NC(=O)c2[nH]c(C)c(C(=O)N/N=C/c3cccc(OC)c3O)c2C)c1O	2.5*	-7.6	1.1	1.1	-8.0
CC(C)(C)c1cc(CNC2CS(=O)(=O)C[C@@H]2O)cc(C(C)(C)C)c1O (stereo partly specified)	1.3	6.1	0.9	0.9	14.7
CN(C)S(=O)(=O)c1ccc(NC(=O)c2ccc(Br)o2)cc1	0.9	54.2*	0.5	0.6	42.7
N#Cc1c(N2CCCCC2)nc(N)c2c(N)nc3c(c12)CC(c1ccccc1)O3 (stereo unspecified)	1.3	24.9	0.8	0.4	63.9*
COc1ccc(CCNC(=O)CCn2c(SCC#N)nc3ccccc3c2=O)cc1OC	1	42.2	0.6	0.4	60.4*
C=CCn1c(N2C(=O)CC(Cc3ccccc3)C2=O)nc2ccccc21 (stereo unspecified)	2.5*	79.3*	0.2	1	-2.8
CCC(=O)N1CCN(c2ccc(Cl)cc2NC(=O)c2ccc3c(c2)OCCO3)CC1	1.5	25.7	0.7	0.3	71.0*

Screening data deposited in PubChem BioAssay by Sanford-Burnham Center for Chemical Genomics.
